Assay results reported in PMC7862700, “An all-to-all approach to the identification of sequence-specific readers for epigenetic DNA modifications on cytosine”.

Key:
Experiment in all cases: DAPPL (digital affinity profiling via proximity ligation, sequencing); 10 mM Tris-HCl pH 7.5, 50 mM NaCl, 1 mM DTT, 4% glycerol, room temperature, 30 min; GST-TFs on glutathione beads, 16-mer random dsDNA library, 0.1% formaldehyde crosslink after washing; high values mean tight binding
Conditions in all cases: protein: recombinant; tags: N-terminal GST; dsDNA, one strand shown
FLI1 = molecular target: T1, FLI1 (Homo sapiens, UniProt Q01543 1-452)
T1 sequence: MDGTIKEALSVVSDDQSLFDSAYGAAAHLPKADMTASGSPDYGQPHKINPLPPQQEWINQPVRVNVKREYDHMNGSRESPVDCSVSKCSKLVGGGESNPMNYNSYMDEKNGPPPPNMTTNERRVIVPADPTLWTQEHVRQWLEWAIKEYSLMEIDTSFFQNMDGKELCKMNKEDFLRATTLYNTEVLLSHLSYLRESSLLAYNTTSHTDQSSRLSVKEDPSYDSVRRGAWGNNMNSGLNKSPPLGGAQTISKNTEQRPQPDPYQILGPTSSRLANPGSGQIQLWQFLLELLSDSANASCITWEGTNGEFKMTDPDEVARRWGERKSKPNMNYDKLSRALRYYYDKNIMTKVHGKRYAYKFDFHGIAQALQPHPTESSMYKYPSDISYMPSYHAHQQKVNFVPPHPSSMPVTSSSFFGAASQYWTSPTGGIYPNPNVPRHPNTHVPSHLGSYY
In short: (§1)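 After expression in yeast as GST fusions, human transcription factors were bound to glutathione beads, DNA-barcoded and mixed with a tag-only sample. The pools were incubated with 200 nmole of a 16-mer random double-stranded DNA library in Tris/NaCl/DTT/glycerol buffer (30 min, room temperature), washed and crosslinked with 0.1% formaldehyde. Proximity ligation with BsaI/T4 ligase ran for 1 h at 37 °C, before PCR amplification and sequencing on an Illumina NextSeq500. Binding signal is a hexamer's read frequency for a factor divided by its frequency for the tag-only sample.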

ELK1 = molecular target: T2, ELK1 (Homo sapiens, UniProt P19419 1-428)
T2 sequence: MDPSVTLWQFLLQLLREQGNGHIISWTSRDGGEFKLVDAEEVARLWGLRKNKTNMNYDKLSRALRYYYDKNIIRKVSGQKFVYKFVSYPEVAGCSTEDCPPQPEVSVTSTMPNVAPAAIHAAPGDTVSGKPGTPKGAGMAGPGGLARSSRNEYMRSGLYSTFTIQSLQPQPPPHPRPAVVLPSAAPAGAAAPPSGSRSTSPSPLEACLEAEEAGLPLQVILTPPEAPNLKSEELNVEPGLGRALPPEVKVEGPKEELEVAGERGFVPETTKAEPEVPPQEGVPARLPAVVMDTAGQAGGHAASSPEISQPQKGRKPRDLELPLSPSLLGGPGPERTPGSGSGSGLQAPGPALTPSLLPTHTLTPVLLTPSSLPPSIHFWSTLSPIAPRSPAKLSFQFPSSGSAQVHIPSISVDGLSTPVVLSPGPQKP
In short: as §1

GABPA = molecular target: T3, GABPA (Homo sapiens, UniProt Q06546 1-454)
T3 sequence: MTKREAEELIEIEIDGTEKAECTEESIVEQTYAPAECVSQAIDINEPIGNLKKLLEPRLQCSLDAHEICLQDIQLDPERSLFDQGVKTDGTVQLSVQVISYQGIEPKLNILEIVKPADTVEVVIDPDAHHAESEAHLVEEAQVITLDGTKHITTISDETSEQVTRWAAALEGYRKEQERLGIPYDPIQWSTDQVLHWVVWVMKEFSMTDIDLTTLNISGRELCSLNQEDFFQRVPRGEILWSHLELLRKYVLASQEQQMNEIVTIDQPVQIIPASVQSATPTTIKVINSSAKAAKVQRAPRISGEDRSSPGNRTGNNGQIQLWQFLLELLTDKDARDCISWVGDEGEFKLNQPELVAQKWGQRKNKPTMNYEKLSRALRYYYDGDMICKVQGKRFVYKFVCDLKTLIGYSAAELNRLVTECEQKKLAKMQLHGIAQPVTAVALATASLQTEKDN
In short: as §1

ERG = molecular target: T4, ERG (Homo sapiens, UniProt P11308 1-479)
T4 sequence: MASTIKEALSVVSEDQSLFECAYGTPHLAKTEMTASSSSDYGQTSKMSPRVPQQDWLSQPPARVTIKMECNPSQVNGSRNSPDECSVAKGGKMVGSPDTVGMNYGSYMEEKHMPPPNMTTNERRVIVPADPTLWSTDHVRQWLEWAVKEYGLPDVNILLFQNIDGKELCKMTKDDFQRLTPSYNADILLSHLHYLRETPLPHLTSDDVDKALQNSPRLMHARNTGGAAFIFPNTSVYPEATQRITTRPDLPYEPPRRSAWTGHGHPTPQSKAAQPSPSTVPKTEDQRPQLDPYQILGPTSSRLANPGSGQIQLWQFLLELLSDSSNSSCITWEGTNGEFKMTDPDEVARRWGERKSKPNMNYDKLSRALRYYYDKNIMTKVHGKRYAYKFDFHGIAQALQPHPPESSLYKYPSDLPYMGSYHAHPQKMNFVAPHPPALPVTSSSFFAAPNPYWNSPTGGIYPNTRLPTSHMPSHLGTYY
In short: as §1

ELF1 = ELF1 (Homo sapiens, UniProt P32519 1-619)
Chain of ELF1 (P32519 whole entry): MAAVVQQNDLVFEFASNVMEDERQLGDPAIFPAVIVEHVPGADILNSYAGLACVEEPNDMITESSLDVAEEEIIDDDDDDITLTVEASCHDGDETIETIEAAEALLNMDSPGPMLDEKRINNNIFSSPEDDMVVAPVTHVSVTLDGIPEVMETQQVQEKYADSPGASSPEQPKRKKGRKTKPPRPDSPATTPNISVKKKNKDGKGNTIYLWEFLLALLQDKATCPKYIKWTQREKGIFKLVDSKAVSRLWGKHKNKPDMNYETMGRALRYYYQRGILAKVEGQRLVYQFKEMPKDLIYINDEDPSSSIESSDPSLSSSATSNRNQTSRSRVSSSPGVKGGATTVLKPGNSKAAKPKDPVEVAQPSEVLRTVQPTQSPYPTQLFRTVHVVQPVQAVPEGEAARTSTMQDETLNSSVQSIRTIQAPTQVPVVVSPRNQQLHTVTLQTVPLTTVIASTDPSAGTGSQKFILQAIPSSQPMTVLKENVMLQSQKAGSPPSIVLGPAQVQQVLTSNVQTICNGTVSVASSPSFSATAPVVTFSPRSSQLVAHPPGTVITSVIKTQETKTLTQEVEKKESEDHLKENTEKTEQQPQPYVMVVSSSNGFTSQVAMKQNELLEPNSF
In short: as §1

EHF = molecular target: T5, EHF (Homo sapiens, UniProt Q9NZC4 1-300)
T5 sequence: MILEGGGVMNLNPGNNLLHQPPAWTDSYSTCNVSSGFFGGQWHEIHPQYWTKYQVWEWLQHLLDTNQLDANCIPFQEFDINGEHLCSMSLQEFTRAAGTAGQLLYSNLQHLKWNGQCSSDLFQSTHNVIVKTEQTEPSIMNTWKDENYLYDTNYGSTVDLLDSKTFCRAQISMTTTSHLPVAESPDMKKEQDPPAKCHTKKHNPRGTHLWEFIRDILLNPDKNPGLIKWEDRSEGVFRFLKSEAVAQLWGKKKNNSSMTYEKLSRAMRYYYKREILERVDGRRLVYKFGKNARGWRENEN
In short: as §1

SPI1 = SPI1 (Homo sapiens, UniProt P17947 1-270)
In short: as §1

ELK3 = molecular target: T6, ELK3 (Homo sapiens, UniProt P41970 1-407)
T6 sequence: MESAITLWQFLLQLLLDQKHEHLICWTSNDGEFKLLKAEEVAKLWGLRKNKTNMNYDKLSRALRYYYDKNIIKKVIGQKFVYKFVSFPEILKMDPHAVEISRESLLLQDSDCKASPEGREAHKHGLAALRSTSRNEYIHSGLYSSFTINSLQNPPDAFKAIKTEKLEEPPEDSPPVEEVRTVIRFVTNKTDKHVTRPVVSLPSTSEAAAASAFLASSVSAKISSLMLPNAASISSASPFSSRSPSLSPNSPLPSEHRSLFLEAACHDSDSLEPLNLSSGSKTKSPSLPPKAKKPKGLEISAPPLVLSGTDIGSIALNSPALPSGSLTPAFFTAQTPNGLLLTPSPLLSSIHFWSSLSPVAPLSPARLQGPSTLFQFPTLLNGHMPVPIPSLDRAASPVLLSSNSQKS
In short: as §1

FEV = molecular target: T7, FEV (Homo sapiens, UniProt Q99581 1-238)
T7 sequence: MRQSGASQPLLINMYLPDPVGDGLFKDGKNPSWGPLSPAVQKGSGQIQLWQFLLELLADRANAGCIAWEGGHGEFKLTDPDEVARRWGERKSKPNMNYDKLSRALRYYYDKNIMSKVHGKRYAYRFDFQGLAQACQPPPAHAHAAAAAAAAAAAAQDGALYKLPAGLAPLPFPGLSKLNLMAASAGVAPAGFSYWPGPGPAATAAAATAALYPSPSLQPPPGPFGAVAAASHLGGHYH
In short: as §1

ETV5 = ETV5 (Homo sapiens, UniProt P41161 1-510)
Chain of ETV5 (P41161 whole entry): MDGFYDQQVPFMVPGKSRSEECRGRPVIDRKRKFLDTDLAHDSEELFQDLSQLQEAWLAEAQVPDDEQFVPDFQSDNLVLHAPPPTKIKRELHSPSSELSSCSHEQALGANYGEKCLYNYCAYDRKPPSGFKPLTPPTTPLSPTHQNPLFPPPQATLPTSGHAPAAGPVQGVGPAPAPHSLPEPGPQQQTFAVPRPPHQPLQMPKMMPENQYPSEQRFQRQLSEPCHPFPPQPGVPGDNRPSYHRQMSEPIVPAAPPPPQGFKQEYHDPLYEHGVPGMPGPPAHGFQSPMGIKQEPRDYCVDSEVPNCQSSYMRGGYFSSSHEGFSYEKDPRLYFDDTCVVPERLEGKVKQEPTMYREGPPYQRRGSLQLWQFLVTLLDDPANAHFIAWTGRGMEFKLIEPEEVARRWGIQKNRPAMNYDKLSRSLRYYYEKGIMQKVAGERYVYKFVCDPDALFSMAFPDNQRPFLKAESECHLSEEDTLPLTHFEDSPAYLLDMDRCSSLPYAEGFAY
In short: as §1

SPIC = molecular target: T8, SPIC (Homo sapiens, UniProt Q8N5J4 1-248)
T8 sequence: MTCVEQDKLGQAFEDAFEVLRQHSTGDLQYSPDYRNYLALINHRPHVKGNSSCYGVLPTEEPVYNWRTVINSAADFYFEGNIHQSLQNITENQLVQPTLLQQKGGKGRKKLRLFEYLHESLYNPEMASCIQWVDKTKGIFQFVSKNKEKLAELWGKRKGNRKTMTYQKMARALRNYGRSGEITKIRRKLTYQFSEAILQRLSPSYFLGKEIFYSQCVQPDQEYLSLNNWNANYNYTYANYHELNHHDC
In short: as §1

ELF4 = ELF4 (Homo sapiens, UniProt Q99607 1-663)
Chain of ELF4 (Q99607 whole entry): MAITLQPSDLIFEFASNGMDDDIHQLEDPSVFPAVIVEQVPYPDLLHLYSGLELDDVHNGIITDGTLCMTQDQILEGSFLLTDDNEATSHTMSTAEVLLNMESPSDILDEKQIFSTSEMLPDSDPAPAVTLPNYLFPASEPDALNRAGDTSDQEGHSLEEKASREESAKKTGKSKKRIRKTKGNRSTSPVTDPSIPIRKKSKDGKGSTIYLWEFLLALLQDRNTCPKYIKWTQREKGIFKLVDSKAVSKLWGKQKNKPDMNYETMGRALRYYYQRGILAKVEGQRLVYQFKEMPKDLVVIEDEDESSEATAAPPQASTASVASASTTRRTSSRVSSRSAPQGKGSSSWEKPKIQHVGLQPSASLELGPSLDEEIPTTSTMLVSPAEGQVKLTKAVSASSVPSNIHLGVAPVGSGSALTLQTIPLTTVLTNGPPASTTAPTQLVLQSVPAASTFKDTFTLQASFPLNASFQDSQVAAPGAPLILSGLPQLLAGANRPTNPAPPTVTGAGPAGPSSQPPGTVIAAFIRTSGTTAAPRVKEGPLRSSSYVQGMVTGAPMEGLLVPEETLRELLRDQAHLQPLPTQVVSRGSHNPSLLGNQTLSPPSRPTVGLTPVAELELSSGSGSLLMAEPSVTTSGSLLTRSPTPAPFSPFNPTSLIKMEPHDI
In short: as §1

ELK4 = molecular target: T9, ELK4 (Homo sapiens, UniProt P28324-2 1-405)
T9 sequence: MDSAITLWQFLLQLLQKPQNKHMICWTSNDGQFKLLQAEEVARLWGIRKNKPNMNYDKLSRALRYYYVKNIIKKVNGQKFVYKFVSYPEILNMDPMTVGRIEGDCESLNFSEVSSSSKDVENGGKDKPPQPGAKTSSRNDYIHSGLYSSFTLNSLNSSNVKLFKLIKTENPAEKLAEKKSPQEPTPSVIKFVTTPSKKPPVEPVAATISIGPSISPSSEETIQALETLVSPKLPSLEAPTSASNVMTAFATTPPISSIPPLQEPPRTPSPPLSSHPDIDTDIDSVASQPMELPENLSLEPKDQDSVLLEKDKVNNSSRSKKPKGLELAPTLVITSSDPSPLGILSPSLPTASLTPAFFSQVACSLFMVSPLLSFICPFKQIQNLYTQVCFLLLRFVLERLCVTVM
In short: as §1

ETV2 = molecular target: T10, ETV2 (Homo sapiens, UniProt O00321 1-342)
T10 sequence: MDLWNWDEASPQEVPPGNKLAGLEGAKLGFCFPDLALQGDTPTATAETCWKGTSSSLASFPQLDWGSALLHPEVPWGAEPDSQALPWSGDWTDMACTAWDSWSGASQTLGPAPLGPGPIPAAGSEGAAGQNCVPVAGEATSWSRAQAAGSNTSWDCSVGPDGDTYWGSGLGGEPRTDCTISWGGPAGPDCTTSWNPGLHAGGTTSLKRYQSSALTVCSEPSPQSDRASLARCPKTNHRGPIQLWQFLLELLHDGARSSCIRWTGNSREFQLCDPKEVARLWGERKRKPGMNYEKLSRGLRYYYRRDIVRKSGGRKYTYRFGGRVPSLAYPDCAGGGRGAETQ
In short: as §1

ELF3 = molecular target: T11, ELF3 (Homo sapiens, UniProt P78545 1-371)
T11 sequence: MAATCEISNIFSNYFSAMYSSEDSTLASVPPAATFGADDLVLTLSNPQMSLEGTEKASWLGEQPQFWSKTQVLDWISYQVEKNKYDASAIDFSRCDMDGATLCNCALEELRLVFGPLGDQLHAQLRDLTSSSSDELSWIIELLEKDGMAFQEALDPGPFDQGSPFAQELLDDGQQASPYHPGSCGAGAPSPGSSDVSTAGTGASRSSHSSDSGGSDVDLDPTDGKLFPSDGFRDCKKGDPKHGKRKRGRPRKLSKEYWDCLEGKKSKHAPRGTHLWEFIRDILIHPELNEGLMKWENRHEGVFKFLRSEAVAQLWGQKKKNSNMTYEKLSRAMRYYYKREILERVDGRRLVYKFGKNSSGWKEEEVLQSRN
In short: as §1

ETV1 = ETV1 (Homo sapiens, UniProt P50549 1-477)
Chain of ETV1 (P50549 whole entry): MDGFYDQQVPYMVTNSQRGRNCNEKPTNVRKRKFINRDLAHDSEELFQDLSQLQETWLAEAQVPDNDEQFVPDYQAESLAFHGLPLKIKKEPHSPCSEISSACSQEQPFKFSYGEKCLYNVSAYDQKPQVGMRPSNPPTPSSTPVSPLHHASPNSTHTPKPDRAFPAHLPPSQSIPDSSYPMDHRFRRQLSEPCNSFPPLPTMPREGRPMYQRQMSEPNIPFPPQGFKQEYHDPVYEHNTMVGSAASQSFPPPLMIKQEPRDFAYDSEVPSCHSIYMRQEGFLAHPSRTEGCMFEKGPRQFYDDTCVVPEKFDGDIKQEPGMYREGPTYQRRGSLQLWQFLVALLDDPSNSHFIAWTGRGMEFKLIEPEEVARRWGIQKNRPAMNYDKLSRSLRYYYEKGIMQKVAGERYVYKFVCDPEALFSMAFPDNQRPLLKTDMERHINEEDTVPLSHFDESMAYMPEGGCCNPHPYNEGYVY
In short: as §1

SPIB = SPIB (Homo sapiens, UniProt Q01892 1-262)
Chain of SPIB (Q01892 whole entry): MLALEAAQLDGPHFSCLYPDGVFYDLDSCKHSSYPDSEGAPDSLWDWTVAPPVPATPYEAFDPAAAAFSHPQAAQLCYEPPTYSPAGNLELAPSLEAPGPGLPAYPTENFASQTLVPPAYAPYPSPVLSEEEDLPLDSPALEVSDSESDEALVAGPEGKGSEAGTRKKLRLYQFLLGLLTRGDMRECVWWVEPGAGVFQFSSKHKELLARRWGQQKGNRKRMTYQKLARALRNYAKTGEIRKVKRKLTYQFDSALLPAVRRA
In short: as §1

| Sequence | binding signal (FLI1) | binding signal (ELK1) | binding signal (GABPA) | binding signal (ERG) | binding signal (ELF1) | binding signal (EHF) | binding signal (SPI1) | binding signal (ELK3) | binding signal (FEV) | binding signal (ETV5) | binding signal (SPIC) | binding signal (ELF4) | binding signal (ELK4) | binding signal (ETV2) | binding signal (ELF3) | binding signal (ETV1) | binding signal (SPIB) |
| --- | --- | --- | --- | --- | --- | --- | --- | --- | --- | --- | --- | --- | --- | --- | --- | --- | --- |
| GATAGC | 1.11 fold enrichment (6-mer frequency, TF over GST control) | 1.1 fold enrichment (6-mer frequency, TF over GST control) | 1.13 fold enrichment (6-mer frequency, TF over GST control) | 1.02 fold enrichment (6-mer frequency, TF over GST control) | 1.02 fold enrichment (6-mer frequency, TF over GST control) | 1.1 fold enrichment (6-mer frequency, TF over GST control) | 1.05 fold enrichment (6-mer frequency, TF over GST control) | 1.1 fold enrichment (6-mer frequency, TF over GST control) | 1.07 fold enrichment (6-mer frequency, TF over GST control) | 1.04 fold enrichment (6-mer frequency, TF over GST control) | 1.07 fold enrichment (6-mer frequency, TF over GST control) | 1.06 fold enrichment (6-mer frequency, TF over GST control) | 1.03 fold enrichment (6-mer frequency, TF over GST control) | 1.18 fold enrichment (6-mer frequency, TF over GST control) | 1.08 fold enrichment (6-mer frequency, TF over GST control) | 1.02 fold enrichment (6-mer frequency, TF over GST control) |  |
| GTAGCA | 1.03 fold enrichment (6-mer frequency, TF over GST control) | 1.1 fold enrichment (6-mer frequency, TF over GST control) | 1.15 fold enrichment (6-mer frequency, TF over GST control) |  | 1.16 fold enrichment (6-mer frequency, TF over GST control) | 1.1 fold enrichment (6-mer frequency, TF over GST control) | 1.08 fold enrichment (6-mer frequency, TF over GST control) | 1.11 fold enrichment (6-mer frequency, TF over GST control) | 1.07 fold enrichment (6-mer frequency, TF over GST control) | 1.13 fold enrichment (6-mer frequency, TF over GST control) | 1.16 fold enrichment (6-mer frequency, TF over GST control) | 1.07 fold enrichment (6-mer frequency, TF over GST control) | 1.06 fold enrichment (6-mer frequency, TF over GST control) | 1.11 fold enrichment (6-mer frequency, TF over GST control) | 1.01 fold enrichment (6-mer frequency, TF over GST control) | 1.11 fold enrichment (6-mer frequency, TF over GST control) | 1.03 fold enrichment (6-mer frequency, TF over GST control) |
